Assay results as given in PubChem BioAssay (NCATS).
Inconclusive results are not listed. Where a call stands in place of a potency, no number is given. Active and inactive are the calls of the source. Calls come from the whole dose curve; as a rule, active = well fitted inhibition curve with a large enough effect; inconclusive = small, poorly fitted or top-dose-only effect; inactive = flat fitted curve, though single readings scatter.

Each compound was assayed on CP203 (assay: qHTS profiling for inhibitors of Plasmodium falciparum proliferation (AID 504749; note: nearly all actives have a fitted effect of over 60% in size)). Conditions: P. falciparum in erythrocytes, SYBR Green DNA, 72 h; series mostly up to 28.7 µM.
Description: NIH National Institute of Allergy and Infectious Diseases [NIAID] NIH Chemical Genomics Center [NCGC] MLPCN Grant: None Assay Provider: Xinzhuan Su, NIAID NCGC Assay Overview: Plasmodium falciparum is a virulent malarial parasite that kills 1-2 million people worldwide each year. Transmitted by mosquitoes, the sporozoite form of the parasite enters the blood stream to infect hepatocytes, where they become merozoites that infect red blood cells (erythrocytes). Within erythrocytes, merozoites begin a […] cycle of growth and division, after which the parasite is released to infect new red blood cells. Gametocytes, which form within erythrocytes as well, circulate in the bloodstream and are ingested by the mosquito, thereby completing the life cycle. To profile malarial isolates for differential chemical responses and to identify inhibitors of malarial growth, an assay that measures P. falciparum growth and replication within erythrocytes was employed. This assay uses a DNA binding fluorescent dye (SYBR Green) to detect parasite DNA following cell lysis. Because mature erythrocytes lack DNA, only Plasmodium-derived DNA is detected.
NCGC Assay Protocol Summary: The SYBR Green viability assay was adapted from a method described previously (Plouffe et al., 2008). For screening 3 ul culture medium was dispensed into 1536 well black clear bottom plates (Aurora Biotechnologies) using a Multidrop Combi (Thermo Fisher Scientific Inc.), 23 nL compounds in DMSO were added by a pin tool (Kalypsys), and 5 ul of erythrocytes infected with P. falciparum (0.3% parasitemia, 2.5% hematocrit final concentration) were added. The plates were incubated at 37 C in a humidified incubator in 5% CO2 for 72 h, and 2 ul lysis buffer (20 mM Tris HCl, 10 mM EDTA, 0.16% saponin, 1.6% triton X, 10X SYBR Green I supplied as 10,000X […] by Invitrogen) was added to each well. The plates were mixed for 25 sec with gentle shaking and incubated overnight at room temperature in the dark. The following morning, fluorescence intensity at 485(14) nm excitation and 535(25) nm emission wavelengths was measured on an EnVision (Perkin Elmer) plate reader. Plate reads were normalized relative to the control inhibitor (0.29 uM artemisinin) and vehicle (DMSO) wells present on each plate and then corrected by an algorithm using vehicle-only control plates at the beginning and end of the compound plate stack.
Potency is the fitted concentration of half-maximal effect.

Structure (SMILES) | Potency
O=C(O)[C@H](O)[C@@H](O)[C@H](O)[C@H](O)CO | inactive
Cc1c(Nc2ncccc2C(=O)O)cccc1C(F)(F)F | inactive
CCCCCCCCCCCC(=O)[O][Sn]([CH2]CCC)([CH2]CCC)[O]C(=O)CCCCCCCCCCC | inactive
Cc1cc(O)c2ccccc2c1O | inactive
CC1OC1P(=O)(O)O (stereo not given) | inactive
CCCCCCCCCCCCCCCCCC(=O)O | inactive
O=C(O)c1ccccc1Nc1cccc(C(F)(F)F)c1 | inactive
CCOC(=O)c1ccccc1O | inactive
CCCCCCCCCCCCCCCC(=O)OC(C)C | inactive
O=C(CCN1CCN(CCO)CC1)N1c2ccccc2Sc2ccc(C(F)(F)F)cc21 | inactive
c1ccc2sc(SN3CCOCC3)nc2c1 | inactive
O=C(O)/C=C/C(O)c1ccc(Cl)cc1 (stereo not given) | inactive
CC1(C)[C@@H](O)CC[C@]2(C)[C@H]3C(=O)C=C4[C@@H]5C[C@@](C)(C(=O)O)CC[C@]5(C)CC[C@@]4(C)[C@]3(C)CC[C@@H]12 | inactive
C=CC(N)CCC(=O)O (stereo not given) | inactive
CCCCC[C@H](O)/C=C/[C@@H]1[C@@H](C/C=C\CCCC(=O)O)[C@@H](O)C[C@H]1O | inactive
O=C(/C=C/c1ccccc1)NCCO | inactive
CC1(C)C[C@@H]1C(=O)N/C(=C\CCCCSC[C@H](N)C(=O)O)C(=O)O | inactive
CN1[C@@H](CC(=O)c2ccccc2)CCC[C@H]1C[C@H](O)c1ccccc1 | inactive
CCCC(=O)OC[C@@H](OC(=O)CCC)[C@@H](OC(=O)CCC)[C@H](Cn1c2nc(=O)[nH]c(=O)c-2nc2cc(C)c(C)cc21)OC(=O)CCC | inactive
CCCSc1ccc2nc(NC(=O)OC)[nH]c2c1 | inactive

Structure (SMILES) | Potency
CN1[C@@H]2CC[C@H]1CC(OC(=O)C(CO)c1ccccc1)C2 (stereo not given in full) | inactive
CN1CCN(c2cc3c(nn2)Oc2ccccc2N3C)CC1 | inactive
COc1cc(CNC(=O)CCCC/C=C/C(C)C)ccc1O | inactive
COc1cc(/C=C/C(=O)N2CCN(CC(=O)N3CCCC3)CC2)cc(OC)c1OC | inactive
CN(C)c1ccc(C(=C2C=CC(=[N+](C)C)C=C2)c2ccccc2)cc1 | 10.7 µM (active)
CC1(C)S[C@@H]2[C@H](NC(=O)[C@H](NC(=O)N3CCN(S(C)(=O)=O)C3=O)c3ccccc3)C(=O)N2[C@H]1C(=O)O | inactive
Nc1cc(-c2ccncc2)c[nH]c1=O | inactive
O=C1CN(/N=C/c2ccc(-c3ccc([N+](=O)[O-])cc3)o2)C(=O)N1 | inactive
CCC1C(=O)OCC1Cc1cncn1C (stereo not given) | inactive
C=CCCCCCCCCC(=O)O | inactive
N=c1ccn2c(n1)O[C@H]1[C@H](O)[C@@H](CO)O[C@H]12 | inactive
CCCCCCOc1ccccc1C(N)=O | inactive
CCCOC(=O)c1ccc(O)cc1 | inactive
CC(C(=O)O)c1ccc2c(c1)[nH]c1ccc(Cl)cc12 (stereo not given) | inactive
C[S+](CC[C@H](N)C(=O)O)C[C@H]1O[C@@H](n2cnc3c(N)ncnc32)[C@H](O)[C@@H]1O (stereo not given in full) | inactive
O=C(O)[C@H](CC(=O)N1C[C@H]2CCCC[C@H]2C1)Cc1ccccc1 | inactive
Cc1nc2ccccc2n1Cc1ccc(Cl)cc1 | inactive
O=C(O)COc1ccc(C(=O)c2cccs2)c(Cl)c1Cl | inactive
CCOc1ccc2nc(S(N)(=O)=O)sc2c1 | inactive
C=CCN1C(=O)C(CC(C)C)NC1=S (stereo not given) | inactive
